PubChem BioAssay (NCI)
This is part of a sample that, as a whole, favours compounds with a hit. Of some 79,000 tested, about 15% had one in any assay. Unmarked numbers belong to inactive results. Cut-off read from the data, not from the text of the source: active = growth inhibition above about 70%; inactive = the rest.

Tests used:
[1] = NCI Yeast Anticancer Drug Screen. Data for the mlh1 rad18 strain (AID 175); details: S. cerevisiae mlh1 rad18 strain growth inhibition; at 50.0 µM; stronger effect = higher value
How it was run: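 In this whole-cell yeast screen, a strain with altered DNA damage repair is challenged with compound, and its growth is measured against matched vehicle-treated controls.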

[2] = NCI Yeast Anticancer Drug Screen. Data for the mec2-1 strain (AID 157); details: S. cerevisiae mec2-1 strain, at 50.0 µM, stronger effect = higher value
How it was run: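 Test agents were screened against the mec2-1 yeast strain, with defined DNA repair or cell cycle alteration. Growth was scored as inhibition against vehicle-only controls.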

[3] = NCI Yeast Anticancer Drug Screen. Data for the sgs1 mgt1 strain (AID 161);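 note: 0% = growth of cultures given vehicle only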; details: S. cerevisiae sgs1 mgt1 strain, at 50.0 µM, stronger effect = higher value
How it was run: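 Read-out: growth inhibition vs vehicle controls. Cells: mutant yeast strain deficient in DNA damage repair.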

[4] = NCI Yeast Anticancer Drug Screen. Data for the cln2 rad14 strain (AID 165);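 note: 0% = growth equal to vehicle treated cultures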; details: S. cerevisiae cln2 rad14 strain, at 50.0 µM, stronger effect = higher value
How it was run: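 Growth of compound-exposed yeast (cln2 rad14 genotype) measured and expressed as inhibition relative to vehicle.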

[5] = NCI Yeast Anticancer Drug Screen. Data for the bub3 strain (AID 167); details: S. cerevisiae bub3 mutant strain, at 50.0 µM, stronger effect = higher value
How it was run: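 Yeast carrying a defined mutation is treated with each compound, and growth is compared with that of vehicle-exposed cells to give inhibition.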

Question: With O=C(O)C(=O)C(O)C(O)C(O)CO.O=C(O)C(=O)C(O)C(O)C(O)CO.[NH-]C1CCCCC1[NH-].[Pt+2] (stereo not given) as the compound, how does the growth inhibition [1] read?
Answer: -53.1%

Question: For COc1ccc(-c2cc(=O)c3ccc(O)cc3o2)cc1, which growth inhibition [1] is on record?
Answer: 38%

Question: Which growth inhibition [2] does the source give for CCC(=O)CC1CCCC(CC(=O)CC)N1C (stereo not given) here?
Answer: -2.55%

Question: And the growth inhibition [1]?
Answer: 17.6%

Question: With O=Cc1ccc2c(c1Cl)C(=O)c1ccccc1C2=O as the compound, how does the growth inhibition [1] read?
Answer: 68.3%

Question: For Cc1c(CNc2ccc(C(=O)NC(CC(=O)O)C(=O)O)cc2)ccc2nc(N)nc(N)c12 (stereo not given), which growth inhibition [3] is on record?
Answer: 47.8%

Question: And the growth inhibition [4]?
Answer: 9.35%

Question: And the growth inhibition [5]?
Answer: 16.4%

Question: What does the source list for NC(=S)N/N=C/c1cc([N+](=O)[O-])ccc1Cl?
Answer: growth inhibition [2]: -9.75%; growth inhibition [1]: 10.2%
